The supplement of paper PMC3545927
The list shows a part of the results. How many sequences the whole screen found active is unknown.

B1: FS-1677 (peptide)
chain: CAPERRDVCWAGNASASA
B2: HC458 (peptide)
chain: CASRCGSGPWAGNASASA
B3: FS-1879 (peptide)
chain: CAERRRQAGAAGNASASA
B4: FS-1427 (peptide)
chain: CATWHRLRKGAGNASASA
B5: FS-770 (peptide)
chain: CAFPDRVKRNAGNASASA
B6: FS-362 (peptide)
chain: CALRRRLRKQAGNASASA
B7: FS-318 (peptide)
chain: CAWLKRQKRNAGNASASA
B8: FS-1234 (peptide)
chain: CALRRRQKRQAGNASASA
B9: FS-219 (peptide)
chain: CACGKRFKKNAGNASASA
B10: HC393 (peptide)
chain: CAFDQGWGPIAGNASASA
B11: HC1936 (peptide)
chain: CATTPCSGSGAGNASASA
B12: HC2536 (peptide)
chain: CASTPCSGHLAGNASASA

Biological target: furin, P09958
Sequence (P09958 whole entry): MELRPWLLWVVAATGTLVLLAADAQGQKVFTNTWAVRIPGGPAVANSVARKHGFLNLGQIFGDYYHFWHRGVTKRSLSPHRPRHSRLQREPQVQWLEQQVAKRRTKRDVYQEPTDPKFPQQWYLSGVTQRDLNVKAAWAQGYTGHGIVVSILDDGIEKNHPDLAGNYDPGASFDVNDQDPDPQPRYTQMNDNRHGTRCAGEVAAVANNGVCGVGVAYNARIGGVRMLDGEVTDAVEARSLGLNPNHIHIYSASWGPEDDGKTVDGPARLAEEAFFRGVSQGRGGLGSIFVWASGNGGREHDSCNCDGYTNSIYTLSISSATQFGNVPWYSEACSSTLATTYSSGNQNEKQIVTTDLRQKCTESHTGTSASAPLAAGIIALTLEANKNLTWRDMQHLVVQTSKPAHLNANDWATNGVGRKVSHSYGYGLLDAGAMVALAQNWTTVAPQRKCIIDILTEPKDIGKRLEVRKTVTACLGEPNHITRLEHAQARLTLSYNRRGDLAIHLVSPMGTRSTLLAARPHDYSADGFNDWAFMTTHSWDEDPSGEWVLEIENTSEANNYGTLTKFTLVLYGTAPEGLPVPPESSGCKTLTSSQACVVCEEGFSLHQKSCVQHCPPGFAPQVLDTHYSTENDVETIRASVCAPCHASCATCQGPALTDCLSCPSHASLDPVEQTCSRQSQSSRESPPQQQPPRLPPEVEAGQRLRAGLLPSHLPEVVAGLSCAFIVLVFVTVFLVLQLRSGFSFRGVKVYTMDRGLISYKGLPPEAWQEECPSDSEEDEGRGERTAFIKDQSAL
Assay: furin cleavage Z-score vs untreated control; higher = more cleavage, active = 3.5 or more, inactive = 1 or less, 8 variable residues between constant flanks
Method: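 Multiplexed peptide-cDNA fusion cleavage assay. 8-mer variable peptides flanked by constant Cys-Ala (N-term) and Ala-Gly-Asn-Ala-Ser-Ala-Ser-Ala (C-term) and conjugated to a cDNA oligonucleotide were bead-immobilised via the N-terminus. They were treated with purified furin at a 1:10 enzyme:substrate ratio in 50 mM HEPES pH 7.5, 1 mM CaCl2, 100 mM NaCl for 7.5, 15 or 30 min. Released cDNA was counted by next-generation sequencing, and log counts versus no-furin controls were lowess-adjusted and converted to robust Z-scores.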

Row | Sequence | furin cleavage Z-score (7.5 min) | furin cleavage Z-score (15 min) | furin cleavage Z-score (30 min)
1 | B1 | -0.617 (inactive) | -1.12 (inactive) | 0.841 (inactive)
2 | B2 | -0.489 (inactive) | -1.8 (inactive) | -0.818 (inactive)
3 | B3 | -0.934 (inactive) | -0.697 (inactive) | -1.89 (inactive)
4 | B4 | -1.13 (inactive) | -0.138 (inactive) | -1.3 (inactive)
5 | B5 | 3.16 | 3.37 | 3.96 (active)
6 | B6 | 4.47 (active) | 6.23 (active) | 5.78 (active)
7 | B7 | 12.5 (active) | 12.8 (active) | 10.3 (active)
8 | B8 | 11.3 (active) | 12.6 (active) | 9.62 (active)
9 | B9 | 1.2 | -0.0472 (inactive) | 1.28
10 | B10 | -0.624 (inactive) | -1.32 (inactive) | -0.893 (inactive)
11 | B11 | -2.04 (inactive) | 2.2 | -0.763 (inactive)
12 | B12 | -0.918 (inactive) | -1.44 (inactive) | -0.11 (inactive)
